# Measured values: PubChem BioAssay (NCI)
# About 83,000 compounds went through this panel and 20% of them were active in at least one assay; those are over-represented in the sample as a whole.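 Negative percent growth values reflect cell death: -40 means 40% of the cells present at the start died, and -100 means all died.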 Values without a mark were called inactive. Active and inactive are the calls of the source. How the source made its calls: active means growth percent below 10; inactive means the rest.
# Assays:
# Test in all cases: NCI-60 one-dose screen, 48 h (100 = growth as untreated, 0 = no growth, -100 = all killed)
# [1] = tested on: T-47D breast; details: 10 µM unless noted
# [2] = tested on: BT-549 breast; details: 10 µM unless noted
# [3] = tested on: MDA-MB-435 melanoma; details: 10 µM unless noted
# [4] = tested on: SW-620 colon; details: 10 µM unless noted
# [5] = tested on: MCF7 breast; details: 10 µM unless noted
# [6] = tested on: HCT-116 colon; details: 10 µM unless noted
# [7] = tested on: HCC-2998 colon; details: 10 µM
# [8] = tested on: KM12 colon; details: 10 µM unless noted
SMILES,growth [1],growth [2],growth [3],growth [4],growth [5],growth [6],growth [7],growth [8]
Cc1cc(C(=O)NOCCO)c(Nc2ccc(I)cc2F)n(C)c1=O,103%,85.7%,35.4%,24.8%,94.7%,15.2%,-16.6% (active),28.4%
O=c1sn(-c2cccc3ccccc23)c(=O)n1Cc1ccccc1,91.5%,110%,104%,110%,103%,88.1%,110%,104%
CSc1nc2ncnc(SC)c2[nH]1,105%,93.3%,100%,109%,93.1%,81.4%,113%,106%
CC/C(=C(\c1ccc(OCCN2CCCCCCC2)cc1)c1ccc(OC(=O)C2CCCCC2)cc1)c1ccc(Cl)cc1,77.4%,116%,99.8%,95.5%,48.5%,87.3%,109%,97.1%
S=C(NCc1ccc2c(c1)OCO2)N1CCN(c2ncnc3c2oc2ccccc23)CC1,1.12% (active),32.3%,19.3%,40.9%,18.7%,34.3%,57.4%,45.2%
CN1CCN(Cc2ccc(NC(=O)c3[nH]ncc3Nc3ncnc4sc5c(c34)CCCC5)cc2)CC1,9.76% (active),-20.7% (active),-89% (active),-52% (active),-67.2% (active),-96% (active),-74.9% (active),-64.3% (active)
C/C(=N\NC(=O)Cn1c(-c2ccc(S(C)(=O)=O)cc2)nc2ccccc21)c1ccc(Cl)cc1,81.3%,85%,97.4%,101%,82.9%,83.1%,106%,95.6%
CN1CCC(COc2cnc(-c3cccc(Cn4nc(-c5cccc(C#N)c5)ccc4=O)c3)nc2)CC1,-49.1% (active),63.4%,53.8%,45.6%,60.3%,22.5%,80.7%,33.7%
CC[C@@H]1C(=O)N(C)c2cnc(Nc3ccc(C(=O)NC4CCN(C)CC4)cc3OC)nc2N1C1CCCC1,-7.47% (active),17.5%,2.22% (active),12.3%,7.63% (active),0.114% (active),-28.6% (active),12.9%
Cc1ccc(NC(=O)Nc2ccc(Nc3ncnc4sc5c(c34)CCOC5)cc2)cc1Cl,58.5%,101%,103%,133%,82.8%,101%,112%,105%
CN1CC[C@@H](c2c(O)cc(O)c3c(=O)cc(-c4ccccc4Cl)oc23)[C@@H]1CO,-8.71% (active),-4.92% (active),-67.9% (active),4.02% (active),4.7% (active),3.53% (active),-25.8% (active),3.84% (active)
O=C(Cc1ccc(/C=C/C(=O)c2ncc[nH]2)cc1)Nc1ccc(Br)cc1,17.5%,20.5%,43.5%,2.37% (active),11.8%,-40.2% (active),78.6%,-43.3% (active)
N#CCNC(=O)c1ccc(-c2ccnc(Nc3ccc(N4CCOCC4)cc3)n2)cc1,63.5%,10.8%,42.5%,24%,15.6%,-4.58% (active),30.8%,16.9%
O=C(CNc1nnc(-c2ccc(Cl)cc2)o1)Nc1ccc(-c2nc3ccccc3s2)cc1,79.9%,87%,97.1%,110%,34.5%,89.8%,93.5%,97%
CCCC(=O)OCC1OC(n2cnc3c(=S)nc[nH]c32)C(OC(=O)CCC)C1OC(=O)CCC (stereo not given),36.5%,45.5%,38%,38.1%,24.2%,35.9%,2.11% (active),43.3%
C=CCC(=O)N[C@H](/C=C/C(=O)O)Cc1ccc(-c2cc(Cl)cc(Cl)c2)cc1,81%,92%,103%,104%,92.7%,82.5%,101%,98.5%
CCN1CCN(CCCN(C[C@H]2Cc3ccccc3CN2)[C@H]2CCCc3cccnc32)CC1,103%,79.7%,105%,89.6%,100%,76.4%,102%,87.1%
Cn1cnc2c(F)c(Nc3ccc(Br)cc3F)c(C(=O)NOCCO)cc21,81.9%,81.7%,32.5%,21%,87.3%,19%,0.38% (active),27.5%
CC(C)(C)C(=O)OCOP(=O)(OCOC(=O)C(C)(C)C)C1CCCN(OC(=O)c2ccccc2)C1=O (stereo not given),13.8%,7.84% (active),45.2%,45.1%,0.983% (active),13%,25.2%,5.57% (active)
C=CC(=O)N1CCC(Oc2cc3c(Nc4ccc(Cl)c(Cl)c4F)ncnc3cc2OC)CC1,-4.87% (active),8.14% (active),-34.7% (active),32.8%,26.8%,21.8%,67.1%,30.6%
NC(=O)c1c(OCc2c(F)cc(Br)cc2F)nsc1NC(=O)NCCCCN1CCCC1,-45.1% (active),-51.2% (active),-58.9% (active),-60.5% (active),1.88% (active),-37.9% (active),-13.8% (active),-4.19% (active)
O=C(Cn1ccnc1)Nc1ccc(-c2nc3ccccc3s2)cc1,51.4%,65.1%,81.6%,99.8%,61.3%,68.2%,94.9%,84.4%
NC(=O)N1N=C(c2ccc(Cl)cc2)CC1c1cn(-c2ccccc2)nc1-c1ccc(Cl)cc1 (stereo not given),45.6%,98.9%,75.2%,84.8%,63.7%,31.9%,78.6%,62.7%
COc1ccc2c(CCCC(c3ccccc3)c3ccccc3)c3[n+](cc2c1OC)CCc1cc2c(cc1-3)OCO2,-15.6% (active),-65.6% (active),-90.7% (active),0.287% (active),-3.37% (active),-33.9% (active),-81.9% (active),-65% (active)
O=C(Cn1c(=O)ccn(CCCCCCCCOc2ccc(Br)cc2)c1=O)Nc1ccc(Oc2ccc(Cl)cc2)cc1,37.8%,54.1%,65.6%,73%,41.3%,46.5%,75.5%,61.7%
CCOC(=O)Sc1ncnc2nc[nH]c12,34.7%,50.7%,33.3%,68.5%,18.7%,31.2%,26.4%,59.3%
C=CC(=O)Nc1cc(Nc2nccc(-c3cn(C)c4ccccc34)n2)c(OC)cc1N(C)CCN(C)C,-60.8% (active),-39.7% (active),-93.9% (active),-63.7% (active),-61.3% (active),-79.8% (active),-86.4% (active),-47.7% (active)
COC(=O)[C@H](Cc1ccccc1)NC(=O)[C@@H](OC)[C@@H]1Cc2cc3cc(OC4CC(OC5CC(O)C(O)C(C)O5)C(O)C(C)O4)c(C)c(O)c3c(O)c2C(=O)[C@H]1OC1CC(OC2CC(OC3CC(C)(O)C(O)C(C)O3)C(O)C(C)O2)C(O)C(C)O1 (stereo not given in full),2.51% (active),-62.4% (active),-69.4% (active),6.79% (active),3.21% (active),1.85% (active),-45.2% (active),-5.45% (active)
O=C1C=CC2(NN=C(c3ccccc3)N2c2ccc(Cl)cc2)c2cccc(O)c21 (stereo not given),87.2%,33.5%,-91.5% (active),52.5%,45.4%,26.1%,64.4%,58.6%
O=C(Nc1nc2cccc(-c3ccc(CN4CCS(=O)(=O)CC4)cc3)n2n1)C1CC1,80.4%,53.6%,91.3%,30.1%,16.7%,44.3%,79.2%,31.7%
